Shown are actives, neighbours in structure and some others; about 3.2% of the full set was active somewhere.
DSG3 Ab inh – blocks pemphigus antibody binding to human desmoglein-3; P32926; DSG3-coupled beads, scFv-anti-DSG3-GFP binding, flow cytometry; active compounds read low; binding (percent of control), % at 10 µM; actives 0.48% (n = 310,000); AID 588358;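 active = binding more than 3 SD below its plate's average and above zero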;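 also: hits lower antibody fragment binding to DSG3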
Target sequence (P32926 whole entry, looked up, the tested form may be a part): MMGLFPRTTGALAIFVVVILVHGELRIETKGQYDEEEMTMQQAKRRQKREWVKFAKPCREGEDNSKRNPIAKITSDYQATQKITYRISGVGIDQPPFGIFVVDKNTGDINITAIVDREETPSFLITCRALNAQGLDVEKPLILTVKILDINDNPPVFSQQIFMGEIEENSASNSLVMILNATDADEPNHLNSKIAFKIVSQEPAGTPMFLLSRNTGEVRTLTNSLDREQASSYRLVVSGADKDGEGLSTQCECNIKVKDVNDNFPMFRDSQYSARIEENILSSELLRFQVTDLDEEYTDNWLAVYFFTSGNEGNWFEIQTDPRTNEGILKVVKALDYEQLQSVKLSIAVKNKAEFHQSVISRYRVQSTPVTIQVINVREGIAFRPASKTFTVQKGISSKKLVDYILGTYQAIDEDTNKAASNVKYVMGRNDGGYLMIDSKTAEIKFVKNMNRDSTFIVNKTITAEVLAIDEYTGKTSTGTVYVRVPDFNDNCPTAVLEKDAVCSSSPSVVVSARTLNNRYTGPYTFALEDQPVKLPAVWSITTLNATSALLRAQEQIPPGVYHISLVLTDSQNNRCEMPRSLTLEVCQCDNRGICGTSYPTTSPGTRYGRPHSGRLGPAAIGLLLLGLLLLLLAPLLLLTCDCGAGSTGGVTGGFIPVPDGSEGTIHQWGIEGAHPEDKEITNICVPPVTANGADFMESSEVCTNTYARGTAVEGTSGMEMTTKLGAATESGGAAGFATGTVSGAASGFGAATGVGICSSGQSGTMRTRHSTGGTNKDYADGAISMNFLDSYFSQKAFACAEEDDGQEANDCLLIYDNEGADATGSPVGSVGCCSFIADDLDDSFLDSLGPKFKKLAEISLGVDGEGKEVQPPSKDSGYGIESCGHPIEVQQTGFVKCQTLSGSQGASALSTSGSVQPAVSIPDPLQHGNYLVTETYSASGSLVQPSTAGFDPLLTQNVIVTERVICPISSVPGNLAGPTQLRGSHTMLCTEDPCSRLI
rCAG binder – r(CAG) repeat RNA binding. TO-PRO-1 dye displacement fluorescence. inhibition, % at 3 µM. actives 1.3% (n = 370,000). AID 651821;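 active = inhibition above the plate cutoff, the mean of all test compounds on that plate plus 3 SD, cut at about 35% in these data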;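 also: higher means more dye released from RNA so lower well fluorescence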
NadD inh – blocks S. aureus nicotinate mononucleotide adenylyltransferase; purified NadD enzyme, colorimetric absorbance read-out; inhibition, % at 20 µM; actives 0.78% (n = 360,000); AID 602399; in the data active = inhibition above about 26%
DAGLB inhibitor – blocks human DAGLB lipase activity | Q8NCG7 | HEK293T DAGLB membrane lysate, EnzChek fluorogenic substrate | inhibition, % at 5.17 µM | actives 0.059% (n = 340,000); in the data active = inhibition above about 34%
bovine MsrA act – bovine methionine sulfoxide reductase A activation; purified bovine MsrA, absorbance read-out; activation, % at 10.6 µM; actives 0.3% (n = 360,000); AID 602163; in the data active = activation above about 7.5%
MsrA inh – inhibitors of bovine MsrA. purified bovine MsrA, absorbance read-out. inhibition, % at 15.5 µM. actives 0.75% (n = 360,000); in the data active = inhibition above about 4.5%
Each line names hits and unclear results; the compound was inactive in the other large screens.

Cc1cc(C)c(N2C(=O)CC(Sc3ccccc3N)C2=O)c(C)c1 (stereo not drawn)	none
COC(=O)C1=C(C)N(C)C(=NCc2ccc(C(F)(F)F)cc2)NC1c1ccc(C(F)(F)F)cc1 (stereo not drawn)	none (no result: DSG3 Ab inh, NadD inh, DAGLB inhibitor, bovine MsrA act)
Cc1cccc(NC(=O)CSc2nnc(-c3ccco3)c(-c3ccco3)n2)c1	rCAG binder 42, MsrA inh 4.9
O=C(CCN1C(=O)/C(=C/C=C/c2ccccc2)SC1=S)Nc1ccccn1	NadD inh 37
NC(=O)C1CCN(c2nc(-c3ccc(Br)cc3)cs2)CC1	DSG3 Ab inh 58
COc1cccc(N=CC2=C(O)CCCC2=O)c1	none
CCOC(=O)c1[nH]c2c(c1-c1ccccc1)C(=O)CC(c1ccc(OCC)cc1)C2 (stereo not drawn)	DSG3 Ab inh -0.8
CCc1nc(N[C@@H](Cc2c[nH]c3ccccc23)C(=O)O)c2oc3ccccc3c2n1	rCAG binder 36
Cc1ccc2nc(NC(=O)c3ccc4ncsc4c3)sc2c1	DSG3 Ab inh -6.3
CC(C)CNC(=O)OCc1cn(Cc2ccccc2C(F)(F)F)nn1	none (no result: DSG3 Ab inh, NadD inh, DAGLB inhibitor, bovine MsrA act, MsrA inh)
COc1ccccc1CN(C)C(=O)C1CCCN(c2nc3ccccc3o2)C1 (stereo not drawn)	none (no result: DSG3 Ab inh, NadD inh, DAGLB inhibitor, bovine MsrA act, MsrA inh)
COc1cc(C(=O)Nc2ccc(Oc3ncnc4sc(-c5ccccc5)cc34)cc2)cc(OC)c1OC	DSG3 Ab inh -10
CN=c1sc(C(=O)Nc2ccccc2)c(C)n1C	none
O=C(NCCc1ccccc1)OCc1cn(Cc2cccc(C(F)(F)F)c2)nn1	none (no result: DSG3 Ab inh, NadD inh, DAGLB inhibitor, bovine MsrA act, MsrA inh)
C/C(=N\Nc1ccc(S(=O)(=O)N2CCCCC2)cn1)c1ccc(O)cc1	none
CCOC(=O)c1ccc(NC(=O)N2CCN(S(C)(=O)=O)CC2)cc1	none
Cc1ccc(-n2c(SCC(=O)Nc3ccc4c5c(cccc35)CC4)nc(O)cc2=O)cc1	none
COc1cc2cc(C(=O)N/N=C/c3ccccc3Cl)[nH]c2cc1OC	none
Cc1cccc(NC(=O)[C@@H]2CC(=O)O[C@@H]2c2ccccc2)c1C	none (no result: DSG3 Ab inh, NadD inh, DAGLB inhibitor, bovine MsrA act, MsrA inh)
COc1ccc(CCn2c(NN)nc3c2c(=O)[nH]c(=O)n3C)cc1	DSG3 Ab inh 79
COCCn1c(C)cc(/C=N/NC(=O)c2cc3ccccc3cc2O)c1C	NadD inh 35 (no result: rCAG binder, MsrA inh)
Cc1cccc(C)c1NC(=O)C1(C)CSCC(=O)N1C1CCN(Cc2ccccc2)CC1 (stereo not drawn)	none (no result: DSG3 Ab inh, NadD inh, DAGLB inhibitor, bovine MsrA act)
O=C(NC(=S)Nc1ccc(NC(=O)c2cccs2)cc1)c1cc2ccccc2o1	DSG3 Ab inh 70
COCCNC(=O)c1csc2c1CCCC2	bovine MsrA act 12
Cc1cc(C)c2nc(-c3ccccn3)cc(C(=O)Nc3ccc(S(=O)(=O)Nc4onc(C)c4C)cc3)c2c1	NadD inh 40.9 (no result: DSG3 Ab inh, rCAG binder, DAGLB inhibitor, MsrA inh)
CC(=O)Nc1ccc(S(=O)(=O)NCc2ccc3c(c2)cc(C)n3C)cc1	DSG3 Ab inh 80
Cc1cc(NC(=O)COC(=O)C2CC(=O)N(c3ccc(Br)cc3)C2)no1 (stereo not drawn)	none (no result: DSG3 Ab inh)
O=C(Nc1nc(-c2ccccc2)c(-c2ccccc2)s1)c1ccc(S(=O)(=O)N2CCCC2)cc1	DSG3 Ab inh 82
O=C(CN1C(=O)S/C(=C\c2ccc(F)cc2)C1=O)NC1C=CS(=O)(=O)C1 (stereo not drawn)	none (no result: DSG3 Ab inh)
O=C(CCS(=O)(=O)c1ccc(Br)cc1)Nc1ccc2c(c1)OCO2	none
CCOC(=O)Cc1nnc(NC(=O)Nc2ccccc2)s1	rCAG binder 35 (no result: DSG3 Ab inh)
CS(=O)(=O)c1cnc(-c2ccccc2)nc1Sc1ccc(F)cc1	DSG3 Ab inh 63.6
O=C(CCN1C(=O)/C(=C/c2ccccc2Cl)SC1=S)NC1C=CS(=O)(=O)C1 (stereo not drawn)	NadD inh 37
CCOc1ccc(C(=O)OCC(=O)Nc2cc(S(=O)(=O)N3CCOCC3)ccc2N2CCOCC2)cc1	DSG3 Ab inh -19
CCN1CCN(CC(O)COC(C)C)CC1 (stereo not drawn)	bovine MsrA act 15
Cc1cccc(N=Nc2c(N)n[nH]c2-c2ccc(Cl)cc2)c1	rCAG binder 40
COc1ccc([C@H]2Oc3cc(O)cc(O)c3C(=O)C2[C@@H]2C(=O)c3c(O)cc(O)cc3O[C@@H]2c2ccc(OC)cc2)cc1 (stereo partly drawn)	rCAG binder 58 (no result: DSG3 Ab inh, NadD inh, DAGLB inhibitor, bovine MsrA act)
Cc1ccc(-c2nc(CS(=O)CC(=O)NCc3ccc(Cl)cc3)c(C)o2)cc1 (stereo not drawn)	none
CCc1cc2c(=O)c(Oc3ccccc3F)c(C)oc2c(CN(C)C)c1O	MsrA inh 6.7 (no result: DSG3 Ab inh)
C=CCOC(=O)N1CCN(C(=O)c2ccc3nc(C)n(C4CCCC4)c3c2)CC1	none (no result: DSG3 Ab inh, NadD inh, DAGLB inhibitor, bovine MsrA act, MsrA inh)
CC(=O)OCCNc1cc(N2CCN(C)CC2)c2noc3c2c1C(=O)c1ccccc1-3	none
COC(=O)[C@]12C[C@H](CC(=O)NCCc3ccccc3OC)C(=O)N(Cc3cccc4ccccc34)C1=C[C@H](C1CCCC1)O[C@@H]2C	none (no result: DSG3 Ab inh, NadD inh, DAGLB inhibitor, bovine MsrA act, MsrA inh)
N#Cc1c(NC(=O)c2ccccc2Cl)n(Cc2ccccc2)c2nc3ccccc3nc12	rCAG binder 90, NadD inh 32
CCN(CC)C(=O)c1ccc2sc([C@@H]3O[C@H](CO)[C@H](O)[C@H](O)[C@H]3O)nc2c1	none (no result: DSG3 Ab inh, DAGLB inhibitor)
O=C(N/N=C/c1cc([N+](=O)[O-])ccc1O)c1ccc(COc2ccc3c(c2)CCC3)o1	NadD inh 52
C/C(=N\NC(=O)c1ccncc1)c1ccc(N(C)C)cc1	MsrA inh 4.7
COc1ccc(C2C(C(=O)Nc3ccc(C)c(C)c3)CCC(=O)N2c2ccc(OC)cc2)cc1 (stereo not drawn)	none (no result: DSG3 Ab inh, NadD inh, DAGLB inhibitor, bovine MsrA act, MsrA inh)
O=C(N/N=C/c1cccc([N+](=O)[O-])c1)c1nc2ccccc2c(=O)[nH]1	none
Cc1oc(/C=N/NC(=O)CC2(C)OCCO2)cc1Br	none
O=C(Nc1cccc(Cl)c1)c1nc[nH]c1C(=O)Nc1ccccc1F	none (no result: DSG3 Ab inh)
CCCCCCCCCCCC1=C(O)C(=O)C=C(O)C1=O	NadD inh 37 (no result: rCAG binder, MsrA inh)
CCOC(=O)C(=O)c1csc(NC(=O)COc2ccc(N(C)S(=O)(=O)c3ccc(F)cc3)cc2)n1	DSG3 Ab inh 73
CN(C)CCN1CCN(C2CN(CCc3ccccc3)S(=O)(=O)C2)CC1 (stereo not drawn)	none (no result: DSG3 Ab inh, DAGLB inhibitor)
O=C1c2c(O)cccc2Cc2cccc(O)c21	DSG3 Ab inh 64
Cc1ccc(/C=C/c2nnc(-c3cccs3)o2)cc1	DSG3 Ab inh 70.5
CC(=O)Nc1ccc(CNc2nc(NCC3CC3)nc3ccsc23)cc1	none (no result: DSG3 Ab inh, DAGLB inhibitor)
O=C(CN1C(=O)N/C(=C\c2ccccc2OCc2ccc(C(=O)O)cc2)C1=O)Nc1ccccc1F	rCAG binder 46.9, MsrA inh 4.6
COc1ccc(OC/C(O)=C(\C#N)c2nc3ccccc3[nH]2)cc1	DSG3 Ab inh 16
CN(C)c1ccc(C=Nc2ccccc2C(N)=O)cc1	MsrA inh 5.6
Cc1ccc(/C=C2/SC(=S)N(C3CCCCC3)C2=O)o1	rCAG binder 55
COc1cc(-c2cc(NC(C)=O)c3ncc(-c4cc(OC)c(OC)c(OC)c4)n3c2)cc(OC)c1OC	none (no result: DSG3 Ab inh, DAGLB inhibitor)
O=c1[nH]c(/C=C\c2ccc(O)cc2)nc(O)c1[N+](=O)[O-]	none
O=C(CN1C(=O)S/C(=C\c2ccccc2F)C1=O)NC1C=CS(=O)(=O)C1 (stereo not drawn)	none
CC12CCC3c4ccc(O)cc4CCC3C1CC(O)C2O (stereo not drawn)	DSG3 Ab inh 46

Compound activity as filed in PubChem BioAssay.
